Each substance was assayed against Protein lin-37 homolog (UniProt Q96GY3) (assay: cross-linking mass spectrometry; other).
Protein lin-37 homolog, sequence (Q96GY3 whole entry): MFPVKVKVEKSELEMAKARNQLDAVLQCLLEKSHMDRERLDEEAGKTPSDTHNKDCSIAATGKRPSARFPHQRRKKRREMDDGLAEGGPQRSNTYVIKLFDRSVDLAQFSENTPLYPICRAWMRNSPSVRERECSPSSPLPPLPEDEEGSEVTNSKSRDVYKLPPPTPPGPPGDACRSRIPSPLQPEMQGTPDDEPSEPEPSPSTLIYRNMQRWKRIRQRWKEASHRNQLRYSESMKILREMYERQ

Listed as a hit, yes:
Protein lin-52 homolog, Q52LA3
Protein lin-9 homolog, Q5TKA1
Protein lin-54 homolog, Q6MZP7

What follows are substances tested against Transcriptional repressor p66-beta (UniProt Q8WXI9) (assay: other; cross-linking mass spectrometry; other).
Transcriptional repressor p66-beta, sequence (Q8WXI9 whole entry): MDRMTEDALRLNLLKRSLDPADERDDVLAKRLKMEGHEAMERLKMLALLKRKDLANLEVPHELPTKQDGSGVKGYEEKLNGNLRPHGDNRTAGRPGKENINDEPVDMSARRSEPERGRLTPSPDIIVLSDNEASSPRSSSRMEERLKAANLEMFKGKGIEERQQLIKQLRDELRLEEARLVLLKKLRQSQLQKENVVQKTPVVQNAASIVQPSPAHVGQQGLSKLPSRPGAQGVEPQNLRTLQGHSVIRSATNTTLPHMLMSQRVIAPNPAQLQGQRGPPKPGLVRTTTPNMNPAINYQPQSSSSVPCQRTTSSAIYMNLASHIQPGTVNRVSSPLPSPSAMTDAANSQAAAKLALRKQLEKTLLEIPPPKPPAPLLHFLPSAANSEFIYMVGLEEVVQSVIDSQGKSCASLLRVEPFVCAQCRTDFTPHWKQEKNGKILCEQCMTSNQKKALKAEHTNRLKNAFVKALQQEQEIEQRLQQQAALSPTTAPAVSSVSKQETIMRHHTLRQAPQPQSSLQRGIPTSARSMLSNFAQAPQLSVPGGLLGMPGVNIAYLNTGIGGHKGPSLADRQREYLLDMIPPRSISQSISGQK

Listed as a hit, yes:
Transcriptional repressor p66-alpha, Q86YP4
ATP-dependent chromatin remodeler CHD4, Q14839
Metastasis-associated protein MTA2, O94776
